From the supplement of paper PMC10646978
± gives the standard deviation.

tested on: RAW-Dual (murine macrophage reporter line); test: IRF reporter (Lucia luciferase) activity fold change vs agonist alone; higher = enhanced IRF activity; settings: modulator concentration 10 µM; agonist: LPS 0.1 ug/mL
Procedure, shortened: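 Compound reached 10 μM final in each well by pin transfer, onto RAW-Dual murine macrophage reporter cells seeded at 50 000 per well in 384-well plates. After 1 hour at 37 °C, the cells were stimulated overnight with a PRR agonist. SEAP in the supernatant was read with QUANTI-Blue at 620 nm absorbance for NF-κB, and Lucia luciferase was read with QUANTI-Luc luminescence for IRF. Each signal was turned into fold change against the mean agonist-only control on the same plate, and two replicate plates were averaged with propagated errors.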

Compound	IRF reporter
COc1ccc(CNC(=O)NCC#CCOc2cccc(C(F)(F)F)c2)cc1OC	1.09 ± 0.13
CS(=O)(=O)N(CC(=O)Nc1ccccc1Br)c1ccc(Cl)c(C(F)(F)F)c1	1.13 ± 0.23
CN(C)CCCN(C(=O)Cc1ccc(F)cc1)c1nc2ccc(Cl)cc2s1.Cl	0.714 ± 0.066
CC1CN(Cc2ccccn2)CCC1=O (stereo not drawn)	1.58 ± 0.23
C[C@@H](O[C@H]1OCCN(Cc2n[nH]c(=O)[nH]2)[C@H]1c1ccc(F)cc1)c1cc(C(F)(F)F)cc(C(F)(F)F)c1	1.29 ± 0.084
c1ccc(-c2ccc(C(c3ccccc3)n3ccnc3)cc2)cc1 (stereo not drawn)	1.31 ± 0.076
CC(C)(C)NC[C@H](O)COc1nsnc1N1CCOCC1.O=C(O)/C=C\C(=O)O	1.3 ± 0.34
Cc1cccc(NC(=O)Cc2nnc(NC(=O)Nc3ccc(F)cc3)s2)c1	1.53 ± 0.12
Cc1ccc(C2(c3ccc(C)cc3)CC2C(=O)Nc2cccnc2)cc1 (stereo not drawn)	1.01 ± 0.062
O=[N+]([O-])c1ccc(CSc2nc3ccccc3[nH]2)cc1	1.02 ± 0.13
O=C(Nc1cc2c(cc1Cl)OCCO2)c1cc(Cl)ccc1O	1.26 ± 0.16
O=C(NCCCO)C(=O)Nc1ccccc1F	1.39 ± 0.08
CC12CC3CC(C)(C1)CC(N)(C3)C2 [Prestw-978]	0.925 ± 0.078
COc1ccc(N(CC(=O)NCCSCc2cccc(Cl)c2)S(C)(=O)=O)cc1Cl	1.08 ± 0.12
Cc1cnc2c(c1NCCCO)c(=O)n(C)c(=O)n2C	0.947 ± 0.11
CN(C)CCC=C1c2ccccc2C=Cc2ccccc21.Cl	1.61 ± 0.14
Cc1cn2c(nc1=O)OC1C(O)C(CO)OC12 (stereo not drawn)	1.29 ± 0.2
CC1(C)CC(=O)C2=C(C1)OC(N)=C(C#N)C21CCCCC1	1.13 ± 0.15
